Our source for the egg-laying rate values is the supplement of paper PMC9402605.

± gives the standard deviation of the averaged measurements.

This test deals with Caenorhabditis elegans N2. Kind of test: egg-laying rate relative to DMSO control (serotonin + nicotine background) (fraction of control); higher = more egg-laying. To be noted: background: 12.3 mM serotonin + 7.7 mM nicotine; 60 µM; 1 h. The method, then:
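About 20 young-adult wild-type C. elegans (N2) per well in 96-well plates were exposed to 60 uM compound for 1 h at room temperature, either in M9 buffer (to find stimulators) or in 12.3 mM serotonin + 7.7 mM nicotine (NS, to find inhibitors). Eggs per worm per hour were counted by automated imaging and normalised to the mean of proximal DMSO control wells. Values average the primary screen and two retests of the worm-active (wactive) Egl modulators.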
As for `CCOc1ccc(/C=C/[N+](=O)[O-])cc1` [wact-385], the egg-laying rate turned out to be 0.313 ± 0.11.
